Data reported in ChEMBL document CHEMBL4513146, “CO-ADD screening of Karazin Kharkiv National University (Ukraine) compounds”.
Results with a measured potency or affinity are listed apart.

These compounds were tested on Candida albicans. Settings: Concentration 32 ug.mL-1; ASSAY_TEST Inhibition of Fungal Growth; detection method Absorption (OD530).
`Cc1ccc(Sc2nccn3c(=O)n(CC(=O)Nc4ccccc4Br)nc23)c(C)c1` was tested, and the Inhibition was 1.01%. In the case of `CCc1ccc(N(Cc2ccccc2)S(=O)(=O)c2cccn3cnnc23)cc1`, the Inhibition is reported as 2.34%. In the case of `COc1cc(NC(=O)Cn2nc3ccc(SC(C)(C)C)nn3c2=O)cc(OC)c1OC`, the Inhibition is reported as 0.63%. `Cc1cc(C)c(NC(=O)Cn2nc3ccc(-c4ccc(C)c(C)c4)nn3c2=O)c(C)c1` showed an Inhibition of 0.76%. In the case of `O=S(=O)(c1ccc2nncn2c1)N(Cc1cccc(F)c1)c1cc(F)cc(F)c1`, the Inhibition is reported as 4.13%. In the case of `COc1ccc(-c2cc3c4nn(CC(=O)Nc5ccc(C)cc5)c(=O)n4ccn3n2)cc1`, the Inhibition is reported as 8.11%. In the case of `Cc1c(Cl)cccc1NC(=O)CSc1nc2ccccc2n2c(C)nnc12`, the Inhibition is reported as 0.95%. Compound `CCCCn1c(=O)c2sccc2n2c(=O)n(CC(=O)c3cccc(OC)c3)nc12` has an Inhibition of 1.56%. For `COC(=O)c1ccc(NC(=O)Cn2nc3c4cc(-c5ccc(F)cc5)nn4ccn3c2=O)cc1`, the Inhibition was 3.5%. `O=c1c2sccc2n2c(=O)n(Cc3c(F)cccc3Cl)nc2n1Cc1cccs1` was tested, and the Inhibition was -0.79%. `Cc1nc(-c2ccccc2)cc2nn(CC(=O)Nc3ccc4c(c3)OCO4)c(=O)n12` showed an Inhibition of 0.14%. Work on `O=C(CCc1nnc2c3cc(-c4ccc(F)cc4)nn3ccn12)N1CCC(Cc2ccccc2)CC1` yielded an Inhibition of -1.12%. Work on `Cc1ccc(Cn2nc3c(=O)n(-c4cccc(F)c4)ccn3c2=O)cc1` yielded an Inhibition of 5.68%. For `COc1ccc(NC(=O)Cn2nc3c4cc(-c5ccc(C)c(C)c5)nn4ccn3c2=O)cc1Cl`, the Inhibition was 6.09%. For `CCOc1ccc(C(=O)Cn2nc3n(Cc4ccccc4OC)c(=O)c4sccc4n3c2=O)cc1`, the Inhibition was 6.12%. Work on `Cc1cc(C)c(NC(=O)CSc2nnc3ccc(C(=O)Nc4cccc(F)c4)cn23)c(C)c1` yielded an Inhibition of 1.89%. With `Cc1ccc(N(CC(=O)OC(C)(C)C)S(=O)(=O)c2cccn3cnnc23)cc1` the Inhibition was 3.93%. In the case of `O=C(Cn1nc2c(=O)n(-c3ccc(Br)cc3)ccn2c1=O)Nc1ccc(F)cc1F`, the Inhibition is reported as 0.41%. With `CCOc1ccccc1NC(=O)Cn1c(=O)c2nnc(C(C)C)n2c2ccccc21` the Inhibition was 1.06%. `O=C(CSc1nnc2c(=O)n(-c3ccc(Br)cc3)ccn12)Nc1cccc(F)c1` showed an Inhibition of 6.18%. Work on `COc1cc(NC(=O)Cn2nc3ccc(-c4ccc(Cl)cc4)nn3c2=O)cc(OC)c1` yielded an Inhibition of 1.47%. `O=c1n(Cc2cccc(Cl)c2)nc2ccc(-c3ccccc3)nn12` gave an Inhibition of 2.36%. In the case of `Cc1cccc(Oc2nccn3c(=O)n(CC(=O)Nc4ccccc4C(F)(F)F)nc23)c1C`, the Inhibition is reported as -0.97%. `CCc1nnc2ccc(S(=O)(=O)N(Cc3ccccc3)c3ccccc3)cn12` gave an Inhibition of 2.38%. For `CCc1ccc(N(Cc2cc(F)cc(F)c2)S(=O)(=O)c2cccn3c(C)nnc23)cc1`, the Inhibition was 0.73%. `Cc1nnc2c(S(=O)(=O)N(Cc3cccc(F)c3)c3ccc(C(C)C)cc3)cccn12` showed an Inhibition of 6.76%. For `O=C(Cn1nc2c(SC3CCCCC3)nccn2c1=O)Nc1ccccc1Br`, the Inhibition was 3.41%. `COc1ccc(NC(=O)Cn2nc3c4cc(-c5ccc(C)c(C)c5)nn4ccn3c2=O)c(OC)c1` was tested, and the Inhibition was 3.53%. `O=c1c2nn(Cc3ccccc3F)c(=O)n2ccn1-c1ccccc1` was tested, and the Inhibition was 1.22%. `Cc1cc(C)cc(Nc2nc(C)cc3nn(CC(=O)Nc4ccc(F)cc4F)c(=O)n23)c1` showed an Inhibition of 32.59%. With `CCCCOc1ccc(-c2cc3c4nnc(SCC(=O)Nc5c(C)cccc5C)n4ccn3n2)cc1` the Inhibition was 28.25%. Compound `COc1ccc(-n2ccn3c(SCC(=O)N4CCN(c5ccccc5F)CC4)nnc3c2=O)cc1` has an Inhibition of 2.59%. In the case of `COc1ccccc1N1CCN(C(=O)Cn2nc3c(Sc4cccc(C)c4)nccn3c2=O)CC1`, the Inhibition is reported as 2.52%. With `CCc1ccc(N(Cc2ccc(Cl)cc2)S(=O)(=O)c2cccn3c(C)nnc23)cc1` the Inhibition was 3.63%. In the case of `Cc1ccc(-c2cc3c4nnc(CCC(=O)N5CCN(c6ccccc6F)CC5)n4ccn3n2)cc1C`, the Inhibition is reported as 3.28%. With `COc1ccc(N2CCN(C(=O)Cn3nc4c(Oc5ccccc5)nccn4c3=O)CC2)cc1` the Inhibition was 1.75%. With `O=C(CSc1nnc2c(=O)n(-c3ccc(F)c(F)c3)ccn12)c1cccc(Cl)c1` the Inhibition was 1.86%. In the case of `Cc1nnc2c(SCC(=O)Nc3ccc(Br)cc3F)nc3ccccc3n12`, the Inhibition is reported as 0.1%. Work on `Cc1ccccc1NC(=O)Cn1nc2ccc(SC3CCCCC3)nn2c1=O` yielded an Inhibition of -1.85%. With `COc1cccc(CNC(=O)Cn2nc3c4cc(-c5cc(C)ccc5C)nn4ccn3c2=O)c1OC` the Inhibition was -1.47%.
